Measurements taken from PubChem BioAssay (NCATS).
Inconclusive results are not listed. Activity calls are given as the source filed them. Calls follow the shape of the full dose curve.

Assay: Cytotoxicity counterscreen for inhibitors of SARS-CoV-2 cell entry (AID 1645845); also: nearly all actives have a fitted effect of over 50% in size; as to activity change, negative = cytotoxicity: % is scaled to controls: 0 for no effect and ±100 for the full control effect
Details: cell viability (SARS-CoV-2 entry assay cells); series mostly up to 57.1 µM; activity change, negative = cytotoxicity: at the top concentration
Outline: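 ATP-content luminescence (ATPLite 1step, 15 min RT) read after 48 h compound exposure of Expi293F cells stably expressing human ACE2; normalized to cells-only wells and media-only wells.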
Potency is read from the fitted curve at half-maximal effect.

Structure (SMILES)	activity change, negative = cytotoxicity	outcome	Potency
O=C(O)c1ccc(CCCc2ccc(OCCc3ccc(F)cc3)cc2)o1	-0.717% (inactive)	–	–
c1ccc(-c2cc(CCC3CCNCC3)c3ccccc3n2)cc1	–	inactive	–
c1ccc(-c2ccc(CNc3nc(-c4ccccn4)nnc3-c3ccccc3)cc2)cc1	–	–	14.1 µM (active)
Nc1nc(Nc2ccc3c(c2)CC[C@@H](N2CCCC2)CC3)nn1-c1cc2c(nn1)-c1ccccc1CCC2	-16.5% (inactive)	–	–
CC(=O)O/N=C1\C(=O)N(Cc2cc(Cl)ccc2Cl)c2ccc(Cl)cc21	-28.2% (inactive)	–	–
Cc1nc(C)c(CN2CCN(C(c3ccc(F)cc3)c3ccc(F)cc3)CC2)nc1C	–	inactive	–
CNC(=O)c1ccc2c(C(=Nc3cccc(CN(C)C)c3)c3ccccc3)c(O)[nH]c2c1	-15.4% (inactive)	–	–
C=CC(=O)N[C@H]1CCOC[C@H]1Nc1ncc2cc(-c3c(Cl)c(OC)cc(OC)c3Cl)ccc2n1	–	inactive	–
Nc1nc(OC(c2ccc(-c3cccc(F)c3)cc2)C(F)(F)F)cc(-c2ccc(C[C@H](N)C(=O)O)cc2)n1 (stereo partly drawn)	–	inactive	–
CC(C)(O)CNc1ncc(-c2ccnc(Nc3ccncc3)n2)c(CC2CC2)n1	–	–	25.1 µM (active)
COCCNCc1ccc(-c2cc3nccc(Oc4ccc(NC(=O)C5(C(=O)Nc6ccc(F)cc6)CC5)cc4F)c3s2)nc1	-3.89% (inactive)	–	–
C/C(=N\NC(=O)c1cccc(S(=O)(=O)N2CCOCC2)c1)c1cc(Cl)ccc1O	-15% (inactive)	–	–
O=C1NC(=O)/C(=C\c2ccc(-c3ccc(F)cc3)o2)S1	1.69% (inactive)	–	–
CC(C)C[C@H](NC(=O)[C@H](Cc1ccccc1)NC(=O)OCc1ccccc1)C(=O)C=O	–	inactive	–
Cn1cc(-c2ccc(-c3cncc(Cl)c3N3CCC4(CCNC4=O)CC3)cc2)cn1	0.736% (inactive)	–	–

Assay: Primary qHTS to identify inhibitors of SARS-CoV-2 cell entry (AID 1645846); also: nearly all actives have a fitted effect of over 45% in size
Details: SARS-CoV-2 pseudovirus cell entry assay, luminescence; activity change, negative = inhibition: at 57.1 µM (top of the series) unless noted
Outline: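 HEK293 cells stably expressing human ACE2, pre-treated 1 h with compound, then infected with MLV particles pseudotyped with Wuhan-Hu-1 spike (C-terminal 19-aa truncation). Luciferase luminescence after 48 h at 37 °C, normalised to spike PP and bald PP.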

Structure (SMILES)	Potency	activity change, negative = inhibition	outcome
Cc1cc2cc(Oc3ccnc(Nc4cccc(CS(=O)(=O)NCCN(C)C)c4)n3)ccc2[nH]1	35.5 µM (active)	–	–
O=C1Nc2nc(-c3c(O)cccc3OCC3CC3)cc([C@@H]3CCCNC3)c2CO1	–	-96.7%	–
Nc1nc(Nc2ccc3c(c2)CC[C@@H](N2CCCC2)CC3)nn1-c1cc2c(nn1)-c1ccccc1CCC2	12.6 µM (active)	–	–
Nc1nc(OC(c2ccc(-c3cccc(F)c3)cc2)C(F)(F)F)cc(-c2ccc(C[C@H](N)C(=O)O)cc2)n1 (stereo partly drawn)	–	–	inactive
c1ccc2c(-c3cnn4cc(-c5ccc(OCCN6CCOCC6)cc5)cnc34)ccnc2c1	–	–	inactive [at 27.1 µM]
CC(C)(O)CNc1ncc(-c2ccnc(Nc3ccncc3)n2)c(CC2CC2)n1	10 µM (active)	–	–
COCCNCc1ccc(-c2cc3nccc(Oc4ccc(NC(=O)C5(C(=O)Nc6ccc(F)cc6)CC5)cc4F)c3s2)nc1	–	-25.9%	–
O=C1NC(=O)/C(=C\c2ccc(-c3ccc(F)cc3)o2)S1	–	–	inactive
